Here are results for eight molecules from PubChem BioAssay (Tox21).

In assay [1] the target is Thyrotropin receptor (Homo sapiens) (UniProt P16473). The experiment in a line: qHTS assay to identify small molecule agonists of the thyroid stimulating hormone receptor (TSHR) signaling pathway (AID 1224843; calls by dose curve; note: nearly all actives have a fitted effect of over 45% in size). The method, boiled down: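 Steps: seed 800 TSHR-HEK293 cells per well; add test compound and hold 30 min at ambient temperature; dispense cAMP-d2 then anti-cAMP cryptate; incubate 1 h at ambient; measure fluorescence intensity.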
Thyrotropin receptor (Homo sapiens), sequence (P16473 whole entry, looked up): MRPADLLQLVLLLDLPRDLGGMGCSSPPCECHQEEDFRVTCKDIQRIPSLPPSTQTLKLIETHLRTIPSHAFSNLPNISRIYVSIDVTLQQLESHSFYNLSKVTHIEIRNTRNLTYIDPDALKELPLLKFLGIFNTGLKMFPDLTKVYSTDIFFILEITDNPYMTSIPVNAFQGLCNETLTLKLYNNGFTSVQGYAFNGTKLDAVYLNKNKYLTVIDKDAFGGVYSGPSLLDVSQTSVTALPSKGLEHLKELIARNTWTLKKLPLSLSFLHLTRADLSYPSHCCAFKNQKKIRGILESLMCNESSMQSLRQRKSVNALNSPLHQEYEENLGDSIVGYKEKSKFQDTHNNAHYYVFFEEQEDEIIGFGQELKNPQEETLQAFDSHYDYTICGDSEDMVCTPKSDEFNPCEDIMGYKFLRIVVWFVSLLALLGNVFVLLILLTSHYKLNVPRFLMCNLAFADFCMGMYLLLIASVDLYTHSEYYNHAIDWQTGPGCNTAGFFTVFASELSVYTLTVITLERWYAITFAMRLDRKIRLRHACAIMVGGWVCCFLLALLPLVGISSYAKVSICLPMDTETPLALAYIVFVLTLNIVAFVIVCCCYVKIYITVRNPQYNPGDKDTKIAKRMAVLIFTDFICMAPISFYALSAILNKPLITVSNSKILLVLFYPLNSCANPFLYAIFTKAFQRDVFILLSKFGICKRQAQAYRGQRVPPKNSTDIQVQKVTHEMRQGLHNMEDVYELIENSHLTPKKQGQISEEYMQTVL
(In general: qHTS replaces the single test concentration by a dilution series.)

The nature of assay [2]: qHTS assay to identify small molecule agonists of the hypoxia (HIF-1) signaling pathway - cell viability counter screen (AID 1224844; calls by dose curve; note: nearly all actives have a fitted effect of over 50% in size). The method, boiled down:
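Luminescent ATP content (CellTiter-Glo, 30 min, room temperature) served as the viability measure in HRE-bla ME-180 cells exposed to compounds for 17 hrs in low-serum medium (0.5% dialyzed FBS).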

Assay [3] is described as follows: qHTS assay to identify small molecule agonists of the hypoxia (HIF-1) signaling pathway (AID 1224846; active = well fitted activation curve with a large enough effect in the signal ratio in the repeat runs, not every such curve was filed as active; the % refers to the signal ratio). The method, boiled down:
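Measured by blue/green FRET after loading CCF4-AM: beta-lactamase expressed from a hypoxia response element in ME-180 cells. Test agents were delivered in DMSO and left 17 hrs; cells had been plated 5 hrs earlier in low-serum (0.5% dialyzed FBS) medium.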

Assay [4] is described as follows: qHTS assay to identify small molecule agonists of the estrogen related receptor (ERR) signaling pathway from Tox21 library (AID 1224849; calls by dose curve; note: nearly all actives have a fitted effect of over 15% in size). Particulars: ERR reporter cell line, ONE-Glo luciferase, 18 h; at 92.4 µM (top of the series) unless noted. The procedure, abridged:
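We plated ERR reporter cells, waited 6 h, added compounds in DMSO by pin tool and incubated them 18 h at 37 C. ONE-Glo was then added and luminescence read after 30 min.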

Assay [5] in a line: qHTS RealTime-Glo MT Cell Viability Assay in HepG2 cells - 24 hour (AID 1224867). Note: nearly all actives have a fitted effect of over 50% in size. The procedure, abridged: (§1)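 HepG2 cells were seeded at 600 cells/well together with NanoLuc luciferase and a cell-permeant prosubstrate, preincubated 5 h at 37 C/5% CO2, then pin-dosed with compounds in DMSO. Nonlytic luminescence from viable cells was read at each time point.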
The nature of assay [6]: qHTS RealTime-Glo MT Cell Viability Assay in HEK293 cells - 32 hour (AID 1224868). Note: nearly all actives have a fitted effect of over 50% in size. Note: potency is the fitted concentration of half-maximal effect. The method, boiled down: (§2)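 HEK293 cells were seeded at 600 cells/well together with NanoLuc luciferase and cell-permeant prosubstrate, preincubated 5 h at 37 C/5% CO2, then given compound in DMSO by pintool. Luminescence from viable-cell prosubstrate reduction was read repeatedly over 40 h.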

Assay [7] can be described thus: A CellTox Green Cytotoxicity Assay to monitor cytotoxicity in HEK293 cells - 0 hour (AID 1224869). Note: nearly all actives have a fitted effect of over 50% in size. The method, boiled down: (§3)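 Each value comes from one timepoint of a single continuous run in which HEK293 cells with CellTox Green were exposed to compound for up to 40 h at 37 C, dye fluorescence rising with cell death.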
A short description of assay [8]: qHTS RealTime-Glo MT Cell Viability Assay in HepG2 cells - 40 hour (AID 1224870). Note: nearly all actives have a fitted effect of over 50% in size. The method, boiled down: (§4)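 HepG2 cells (600/well) mixed with RealTime-Glo MT reagent, settled 5 h at 37 C/5% CO2 before compound addition. Nonlytic NanoLuc luminescence from viable-cell prosubstrate reduction read repeatedly during 40 h treatment at 37 C.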
Assay [9] in a line: A CellTox Green Cytotoxicity Assay to monitor cytotoxicity in HEK293 cells - 40 hour (AID 1224871). Note: nearly all actives have a fitted effect of over 45% in size. The procedure, abridged:
as §3

Assay [10] can be described thus: qHTS RealTime-Glo MT Cell Viability Assay in HEK293 cells - 16 hour (AID 1224872). Note: nearly all actives have a fitted effect of over 50% in size. Note: potency is the fitted concentration of half-maximal effect. The procedure, abridged:
as §2

Assay [11] can be described thus: qHTS RealTime-Glo MT Cell Viability Assay in HepG2 cells - 8 hour (AID 1224873). Note: nearly all actives have a fitted effect of over 55% in size. The procedure, abridged: as §4
Assay [12] can be described thus: qHTS RealTime-Glo MT Cell Viability Assay in HEK293 cells - 40 hour (AID 1224874). Note: nearly all actives have a fitted effect of over 50% in size. Note: potency is the fitted concentration of half-maximal effect. As to conditions: RealTime-Glo luminescence; max response: hits give low values. The method, boiled down:
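qHTS format; HEK293 cells with NanoLuc/prosubstrate reagent, 37 C/5% CO2 for 5 h pre-dosing; compounds 23 nL in DMSO; luminescence at each time point reflects viable cells.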

The nature of assay [13]: A CellTox Green Cytotoxicity Assay to monitor cytotoxicity in HEK293 cells - 24 hour (AID 1224875). Note: nearly all actives have a fitted effect of over 45% in size. The procedure, abridged: as §3
A short description of assay [14]: A CellTox Green Cytotoxicity Assay to monitor cytotoxicity in HepG2 cells - 16 hour (AID 1224876). Note: nearly all actives have a fitted effect of over 45% in size. The procedure, abridged:
(§5)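 Continuous culture of HepG2 cells with a membrane-impermeant DNA dye; rising fluorescence marks dead cells. Compound exposure lasted up to 40 h at 37 C, with reads every 8 h from 0 h.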

The nature of assay [15]: qHTS RealTime-Glo MT Cell Viability Assay in HepG2 cells - 32 hour (AID 1224877). Note: nearly all actives have a fitted effect of over 55% in size. The procedure, abridged:
as §1

The nature of assay [16]: A CellTox Green Cytotoxicity Assay to monitor cytotoxicity in HepG2 cells - 24 hour (AID 1224878). Note: nearly all actives have a fitted effect of over 45% in size. The method, boiled down:
as §5

Assay [17] is described as follows: A CellTox Green Cytotoxicity Assay to monitor cytotoxicity in HepG2 cells - 40 hour (AID 1224879). Note: nearly all actives have a fitted effect of over 40% in size. The procedure, abridged:
as §5

Assay [18] is described as follows: qHTS assay to identify small molecule agonists of H2AX - cell viability counter screen (AID 1224847; calls by dose curve; note: top concentration of the series differs between compounds; nearly all actives have a fitted effect of over 30% in size). The procedure, abridged:
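Cytotoxicity counter screen in wild-type CHO-K1 cells: a 3 hr compound treatment at 37C across 15 concentrations, followed by CellTiter-Glo luminescence to gauge viable cells.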

Assay [19] can be described thus: qHTS assay to identify small molecule agonists of H2AX (AID 1224845; active = well fitted activation curve with a large enough effect in the signal ratio in the repeat runs, not every such curve was filed as active; the % refers to the signal ratio). The method, boiled down: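 Wild-type CHO-K1 cells, plated overnight, exposed 3hr at 37C to 15 concentrations (0.76% DMSO final). Lysed, then HTRF anti-pH2AX (S139) cryptate and anti-H2AX-d2 antibodies, 24 hr room temperature; 665/620 nm emission read.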
Assay [20] in a line: qHTS assay to identify small molecule antagonists of the estrogen related receptor (ERR) signaling pathway from Tox21 library (AID 1224848). Note: nearly all actives have a fitted effect of over 50% in size. The method, boiled down: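 Luminescent reporter read-out (ONE-Glo) from NTP's ERR cell line after 18 h treatment at 37 C with DMSO-dissolved Tox21 compounds; cells pre-plated 6 h beforehand at 2,000 per well.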

A number with no mark means an inactive call. Inconclusive results are not listed. Calls of active or inactive are those of the source. Unless noted, calls come from the whole dose curve; as a rule, active = well fitted curve in the direction sought with a large enough effect in the repeat runs; inconclusive = weak or mixed curves; inactive = no such curve, though single readings can be large; an effect the other way counts as inactive or inconclusive.
% is set by controls: 0 for no effect and ±100 for the full control effect.

As to `O=C(c1ccccc1)c1ccc(O)cc1`, the Potency result in [1], in assay [2], in [5], in assay [6], in [7] and in assay [8] was “inactive” each time. Also, the Potency result in [9], in assay [10], in assay [11], in [13], in [14] and in assay [15] was “inactive” each time. For the same molecule, the Potency result in [16] and in assay [17] was “inactive” throughout. The molecule was classed as inactive in [3]. Besides, in [4], the activity change, positive = activation was -59.8%. Further, the max response in [12] is -20.1%.
On to `O=C1OC(=O)c2c(Br)c(Br)c(Br)c(Br)c21`, for which the Potency entry in assay [1], in [2], in assay [18], in assay [6], in assay [7] and in [9] was “inactive” each time. For the same molecule, the Potency result in [10], in [11], in assay [13], in assay [14], in assay [15] and in assay [16] was “inactive” each time. In addition, the Potency entry in [17] was “inactive”. Besides, the molecule was classed as inactive in assay [3]. For the same molecule, the max response in assay [12] is -18%.
Turning to `COc1cc(C(C)=O)ccc1OCCCN1CCC(c2noc3cc(F)ccc23)CC1`, the Potency entry in [1], in assay [19], in assay [18], in assay [7], in assay [8] and in assay [9] was “inactive” in each case. Also, the Potency result in assay [11], in assay [13] and in [14] was “inactive” throughout. Besides, the call in [3] was inactive. The Potency was 10.7 µM (active) in assay [6], 7.56 µM (active) in assay [10] and 10.7 µM (active) in assay [12].
With `CCN(CC)C(=O)/C(C#N)=C/c1cc(O)c(O)c([N+](=O)[O-])c1`, the Potency result in [1], in assay [2], in [18], in assay [5], in assay [7] and in assay [8] was “inactive” throughout. For the same molecule, the Potency result in assay [9], in assay [10], in assay [11], in [13], in [14] and in assay [15] was “inactive” in each case. For the same molecule, the Potency entry in assay [16] and in [17] was “inactive” throughout. In assay [12], the max response is 29.1%.
With `CCCCCCCC(=O)OCCCCCC`, the Potency result in assay [1], in assay [2], in assay [18], in [20], in [5] and in [7] was “inactive” throughout. The Potency entry in assay [8], in assay [9], in assay [11], in assay [13], in assay [14] and in assay [15] was “inactive” throughout. Also, the Potency result in assay [16] and in assay [17] was “inactive” throughout. In addition, the Potency in [12] is 3.47 µM (active).
For `CC1C(C)(C)C2=C(C(=O)CCC2)C1(C)C` (stereo unspecified), the Potency result in assay [1], in [19], in [18], in assay [20], in assay [5] and in [6] was “inactive” each time. In addition, the Potency entry in assay [7], in assay [8], in assay [9], in [10], in [11] and in assay [13] was “inactive” throughout. Also, in assay [15], the Potency result was “inactive”. Also, the call in assay [3] was inactive. For the same molecule, in assay [4], the activity change, positive = activation is -0.756%. For the same molecule, the max response in assay [12] is -12.9%.
As to `CC(C)(O)CCc1ccccc1`, the Potency result in assay [1], in assay [19], in assay [5], in assay [6], in assay [7] and in assay [8] was “inactive” in each case. The Potency entry in assay [9], in assay [10], in assay [11], in [13], in assay [14] and in assay [15] was “inactive” in each case. Besides, the Potency result in assay [16] and in assay [17] was “inactive” in each case. In addition, in assay [3], the call was inactive. Besides, the max response in assay [12] was -8.47%.
Regarding `CCC(C)(C)C(=O)O`, the Potency result in assay [1], in [2], in [18], in [6], in assay [7] and in assay [8] was “inactive” each time. For the same molecule, the Potency result in assay [9], in assay [10], in assay [11], in assay [13], in [15] and in assay [16] was “inactive” each time. The Potency entry in [17] is “inactive”. The max response in assay [12] was -0.784%.
